A selection: hits, their analogues and other compounds. The true share with any hit is near 2.4%.
D2 PAM-1 = HTS Assay for Positive Allosteric Modulators of the Human D2 Dopamine Receptor: Primary Screen for Potentiators; HEK293 T-REx D2, calcium flux, EC20 dopamine potentiation; 0.34% of 340,000 active; D(2) dopamine receptor (Homo sapiens), P14416; potentiation, % at 10 µM;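 active means potentiation over 3 SD above the plate norm, cut at about 30% in these data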; further: 0% is about no effect
Target sequence (P14416 whole entry, looked up): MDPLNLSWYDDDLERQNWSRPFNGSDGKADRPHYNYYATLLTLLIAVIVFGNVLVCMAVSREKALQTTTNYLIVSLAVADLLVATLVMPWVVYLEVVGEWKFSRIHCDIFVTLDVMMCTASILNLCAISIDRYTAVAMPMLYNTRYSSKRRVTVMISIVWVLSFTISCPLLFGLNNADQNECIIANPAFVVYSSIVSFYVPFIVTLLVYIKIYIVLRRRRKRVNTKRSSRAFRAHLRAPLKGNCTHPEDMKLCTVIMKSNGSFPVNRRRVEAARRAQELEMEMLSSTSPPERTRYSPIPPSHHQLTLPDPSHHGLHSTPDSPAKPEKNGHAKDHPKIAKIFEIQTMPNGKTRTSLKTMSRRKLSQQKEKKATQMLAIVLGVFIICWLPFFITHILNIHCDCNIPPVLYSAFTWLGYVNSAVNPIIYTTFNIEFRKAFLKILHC
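Primary screen. Calcium kinetics in induced HEK293 T-REx D2 cells: compound pre-addition 180 s, EC20 dopamine, 180 s more.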
D2 PAM-2 = Beta-Arrestin HTS for Positive Allosteric Modulators of the Human D2 Dopamine Receptor: Potentiators; 0.23% of 360,000 active; DiscoveRx D2 beta-arrestin cells, luminescence, 90 min; 100% = 57 uM dopamine signal; potentiation, % (no concentration beside the values); D(2) dopamine receptor (Homo sapiens), P14416; in the data active means potentiation above about 50%
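D2 cells co-treated with compound plus 50 nM dopamine (EC20) for 90 min at 37 deg C to detect potentiation. Beta-arrestin recruitment was read as enzyme-fragment luminescence after 1 h at ambient temperature. Full response was set by 57 uM dopamine.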
D2 ag-1 = HTS Assay for Allosteric Agonists of the Human D2 Dopamine Receptor: Primary Screen for Agonists. activation, % at 2 µM. HEK293 T-REx D2 cells, calcium flux agonist mode. 0.53% of 340,000 active. D(2) dopamine receptor (Homo sapiens), P14416;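 active means activation over 3 SD above normal in the single-dose calcium agonist read, cut at about 30% in these data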; further: 0% is about no effect
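HEK293 Trex D2 cells, tetracycline-induced, o/n 30 C 5% CO2; no-wash Ca dye, RT 30–90 min; 10-cycle baseline, 23 nl cpd added, kinetic Ca read 180 s; agonist hits = positive Ca response.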
D2 ag-2 = Beta-Arrestin HTS for Positive Allosteric Modulators of the Human D2 Dopamine Receptor: Agonists; D(2) dopamine receptor (Homo sapiens), P14416; DiscoveRx PathHunter D2 beta-arrestin, luminescence, 90 min; 100% = 57 uM dopamine signal; activation, % (test concentration not listed); 0.084% of 360,000 active; in the data active means activation above about 40%
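DiscoveRx PathHunter D2 beta-arrestin cells (2,100/well) attached overnight, then compound-stimulated 90 min at 37 C in HBSS/10 mM HEPES/0.1% Tween-20 buffer; beta-galactosidase complementation read by luminescence after 1 h at ambient temperature. Dopamine 57 uM final (EC100) as control.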
D2 antag = HTS Assay for Allosteric Antagonists of the Human D2 Dopamine Receptor: Primary Screen for Antagonists; HEK293 TREx D2 cells, calcium flux, dopamine EC80; D(2) dopamine receptor (Homo sapiens), P14416; inhibition, % at 10 µM; AID 485344, 2010; 2% of 340,000 active; in the data active means inhibition above about 30%; inactive means below that, where a call was filed; further: 0% is about no effect
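Read-out: kinetic calcium fluorescence (1 cycle/s) in inducible HEK293 T-REx D2 cells after an EC80 dopamine addition that followed 180 s compound preincubation. Loss of the dopamine response indicates antagonism.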
The depositor's hits bear a star; ! = not active in a repeat.

Screening COc1ccc(C(NC(=O)C2CCN(CCOc3ccc(Cl)cc3Cl)CC2)c2ccccn2)cc1 (stereo unspecified) returned D2 PAM-2 -10 and D2 ag-2 -7.
O=C(CCCn1c(=O)c2ccccc2n(Cc2cccc(F)c2)c1=O)NC1CCN(Cc2ccccc2)CC1 was read as D2 PAM-1 -20, D2 ag-1 18 and D2 antag 40*.
Screening O=C(NCCCN1CCC(Cc2ccccc2)CC1)c1ccc2nc(N3CCOCC3)sc2c1 returned D2 PAM-1 -20, D2 PAM-2 -29, D2 ag-1 0, D2 ag-2 -6 and D2 antag 48*.
For COc1cccc(C2/C(=C(\O)c3ccc4c(c3)OCCO4)C(=O)C(=O)N2Cc2cccnc2)c1 (stereo unspecified) the results were D2 PAM-1 -10, D2 PAM-2 -5, D2 ag-1 0, D2 ag-2 -3 and D2 antag 31*.
For O=C(CN1C(=O)CSc2ccc(S(=O)(=O)N3CCOCC3)cc21)NCCCN1CCc2ccccc2C1 the results were D2 PAM-1 -20, D2 PAM-2 -21, D2 ag-1 1, D2 ag-2 0 and D2 antag 47*.
Screening COc1ccc(Cl)cc1NC(=O)c1cc2nc(-c3ccc4c(c3)OCO4)cc(C(F)(F)F)n2n1 returned D2 PAM-1 0 and D2 ag-1 0.
O=C(/C=C/c1ccccc1)NCc1ccco1 was read as D2 PAM-1 12, D2 PAM-2 -2, D2 ag-1 -1, D2 ag-2 -6 and D2 antag -16.
For CCOCCCNC(=O)c1[nH]c2cc(OC)ccc2c1Sc1ccccc1 the results were D2 PAM-1 -9.
`CN(C)c1nc2n(c(=O)n1)C(C#N)CS2` (stereo unspecified) gave D2 PAM-1 6, D2 PAM-2 2, D2 ag-1 0, D2 ag-2 -1 and D2 antag 33*.
Screening COc1ccc(C(=O)c2c[nH]cc2-c2ccccc2)cc1 returned D2 PAM-1 5, D2 PAM-2 -7, D2 ag-1 -2, D2 ag-2 -1 and D2 antag 40*.
Screening c1csc(CNc2ncnc3sccc23)c1 returned D2 PAM-2 -7 and D2 ag-2 -2.
CCCCN(CC)CCNc1ncnc2onc(-c3ccc(Cl)cc3)c12 was read as D2 PAM-1 7 and D2 ag-1 0.
For O=C(c1ccc2[nH]c(=O)c(=O)[nH]c2c1)N1CCN(c2ccccc2)CC1 the results were D2 PAM-1 -7, D2 PAM-2 -7, D2 ag-1 5, D2 ag-2 4 and D2 antag -9.
Screening CCCCC(c1nc2ccccc2[nH]1)n1c(-c2ccccc2)nc2ccccc21 (stereo unspecified) returned D2 PAM-2 -4 and D2 ag-2 -2.
For Cc1ccc(S(=O)(=O)N2CCCc3cc(NS(=O)(=O)c4ccc(C)c(C)c4)ccc32)cc1 the results were D2 PAM-1 5 and D2 ag-1 -1.
CC(=O)Nc1ccc(/C=C2\Sc3ccccc3C2=O)cc1 was read as D2 PAM-1 -9, D2 PAM-2 56*, D2 ag-1 3, D2 ag-2 inconclusive and D2 antag 23.
`O=C1CCCC/C1=C\Nc1ccc(O)cc1` gave D2 PAM-1 -2, D2 PAM-2 10, D2 ag-1 -2, D2 ag-2 9 and D2 antag 5.
CCCN1CCc2c(sc(NC(=O)c3ccc(S(=O)(=O)N(C)c4ccccc4)cc3)c2C(N)=O)C1 was read as D2 PAM-1 0, D2 PAM-2 -12, D2 ag-1 78*, D2 ag-2 -7 and D2 antag -4.
For Cc1ccc(NC(=O)Cn2c3ccc(F)cc3c3nc4n(c(=O)c32)CCS4)cc1F the results were D2 PAM-1 35*, D2 PAM-2 -3, D2 ag-1 2, D2 ag-2 -7 and D2 antag -3.
`CC(CCc1ccccc1)NC(=O)CCNS(=O)(=O)c1ccccc1` (stereo unspecified) gave D2 PAM-1 13, D2 PAM-2 0, D2 ag-1 0, D2 ag-2 1 and D2 antag -7.
Screening O=C(CCCN1CCN(c2ccccc2)CC1)c1ccc(F)cc1 returned D2 PAM-2 -22 and D2 ag-2 0.
CSC1=NSC2=NC(=O)/C(=C/c3coc4ccc(O)cc4c3=O)C(=N)N12 was read as D2 PAM-1 1, D2 PAM-2 28, D2 ag-1 48*, D2 ag-2 7 and D2 antag -5.
Screening CC1=CC(=O)CC2C1(C)CCC(C)C2(C)CCC(C)CC(=O)O (stereo unspecified) returned D2 PAM-1 2, D2 PAM-2 -18, D2 ag-1 0, D2 ag-2 2 and D2 antag 32*.
For Cc1noc(Cn2c(=O)c3ccccc3n(CC(=O)Nc3ccc(F)cc3F)c2=O)n1 the results were D2 PAM-1 -7 and D2 ag-1 0.
Screening CC1CCC(NC(=O)CSc2nncs2)CC1 (stereo unspecified) returned D2 PAM-1 -3, D2 PAM-2 3, D2 ag-1 0, D2 ag-2 -2 and D2 antag 4.
FC(F)(F)c1ccccc1NC(=S)NC1CCN(Cc2ccccc2)CC1 was read as D2 PAM-1 -26, D2 PAM-2 -34, D2 ag-1 1, D2 ag-2 -3 and D2 antag 115*.
CN(C)CCOC(c1ccc(Cl)cc1)c1ccccn1 (stereo unspecified) was read as D2 PAM-1 -10, D2 PAM-2 -24, D2 ag-1 -1, D2 ag-2 98*! and D2 antag 0.
For CCn1c(Cc2ccccc2)nnc1SCC(=O)NC(C)(C)C the results were D2 PAM-1 8, D2 PAM-2 -1, D2 ag-1 0, D2 ag-2 -2 and D2 antag 8.

Assay outcomes deposited in PubChem BioAssay by National Center for Advancing Translational Sciences (NCATS).
